These entries were drawn from the full list. No count for the full screen is at hand.
B1: il2ra_site2_2erj_sap_27_mot_HHH_b1_06697_000000025_0001_41_54_H_._HHH_b2_06097_0001_0000200013_0000001_0_0001 (protein)
chain: SSSSDKLRELYKLAVELMRLVAEGDEERFEEVAEEVRKLVEELDSRTAREILEALERKIKSSSSS
B2: il2ra_site2_3nfp_sap_22_mot_ems_3hM_1278_af2_000000151_0001_43_60_H_._HHH_b2_04893_0001_0000100005_0000001_0_0001 (protein)
chain: SSSSSEELEELIEQARELLEEGDKYEAAQVVLRASRLALELNDPEAARRILELFEEIQRTSSSSS
B3: il2ra_site2_3nfp_sap_18_mot_7f6a3539c8daa08639e4cdbcc6f77908_0001_af2_000000032_0001_16_31_H_._HHH_b1_04314_af2_0001_0000300027_0000001_0_0001 (protein)
chain: SSSSDKSEEYLRIALELLEEAIKAGDEEAARSHLEVAKAAAESHNDEEVEERLEELEELLSSSSS
B4: il2ra_site2_2erj_sap_12_mot_HHH_b1_05666_000000037_0001_42_55_H_._HHH_b2_06677_0001_0000400020_0000001_0_0001 (protein)
chain: SSSSDERLHELYKLANELLRLEFEGDEERIEELLQRVRELAEELKSDAARELVERVEKKLSSSSS
B5: il2ra_site1_1z92_normal_mot_HHH_b2_05027_000000150_0001_42_56_H_._HHH_b2_03014_0001_0000400026_0000001_0 (protein)
chain: SSSSSSSEEWLEELVELVIKRSDDPEEQEELRRLLEELREEGDPELWLELAQLLIEIASSSSSSS
B6: il2ra_site1_3nfp_sap_17_mot_HHH_b1_06312_000000077_0001_1_18_H_._HHH_b1_02603_af2_0001_0000500014_0000001_0_0001_af2pred_0001_af2pred_1 (protein)
chain: SSSSDVEEFLEEIKEELREALEKGDARLAARIFKEASKKLREKGNPELAEELYEFLRKLISSSSS
B7: il2ra_site2_2erj_sap_25_mot_HHH_b1_02841_000000060_0001_43_57_H_._HHH_b1_02445_af2_0001_0000300014_0000001_0_0001 (protein)
chain: SSSSDTEERVEEVLEEARKAYEEGDLHEVYRLAVEAMRIASENNDQEALELVLRFIEELSSSSSS
B8: il2ra_site1_2b5i_sap_8_mot_HHH_b1_04517_000000040_0001_39_52_H_._HHH_b2_05314_0001_0000400027_0000001_0_0001_af2pred_dldesign_0_af2pred (protein)
chain: SSSDPKALAETAAAIVEELEEKYNLNLEQSAVLERLAVELVWKGVSPEEIRRRLEALAKELSSSS
B9: il2ra_site1_1z92_normal_mot_01209686ea234b34325f918445e6eade_0001_af2_000000154_0001_18_33_H_._HHH_b1_01021_0001_0000100004_0000001_0_af2pred_0001_1_af2pred_swa … (protein)
chain: SSSSSDELEEFIEELVKELGLDEEAKETLERLLEKLQEQGVSERAIRRALERMARRMRGSSSSSS
B10: il2ra_site2_3nfp_sap_11_mot_HHH_b1_00882_af2_000000293_0001_1_18_H_._HHH_b1_01194_af2_0001_0000300012_0000001_0_0001 (protein)
chain: SSSSSSSLYELLQEAVEAAKNGNPEEAKEILEQALEEAREAGDEEAEHFIEWFIKAVRSSSSSSS
B11: il2ra_site2_2erj_normal_mot_HHH_b1_04373_af2_000000118_0001_18_33_H_._HHH_b2_00961_af2_0001_0000900028_0000001_1 (protein)
chain: SSSSSDEEEVERRVRELLEEAEKVDLEEAYKLAVEALHLAAENRDPELLRLILEWVEKHSSSSSS
B12: il2ra_site2_3nfp_sap_15_mot_HHH_b1_02990_000000128_0001_41_58_H_._HHH_b1_03794_0001_0000400021_0000001_0_0001 (protein)
chain: SEAEEIIKLIAELLGTPPERVRERVEDAAEIVNRPPEEAAAYLLAQVALELGDPELEKEAKRLSR
B13: il2ra_site2_2erj_sap_28_mot_HHH_b1_08185_000000106_0001_41_55_H_._HHH_b2_03845_af2_0001_0001200037_0000001_0_0001 (protein)
chain: SSSSDEEEERLEELVERAERLLKEGNPEEAWEVLREAATLAWELGDEEIWSRLSKLTAEVASSSS
B14: il2ra_site1_1z92_normal_mot_54e474eed2d0515e81978198f0f96ec2_0001_000000202_0001_15_30_H_._8eb524b276bbb897fd8f0cca34c37a2d_0001_af2_0001_0000300018_0000001_0_a … (protein)
chain: DVEEEIEEALKELGVPPEEIKVVKRDFRLAREAGIPPEQVLRALINAARASGDEELTEALELVLK
B15: il2ra_site1_3nfp_normal_mot_e80b558ee5422d85aa46efdc370d0602_0001_af2_000000114_0001_54_65_H_._HEEHE_2247_0002_0000400019_0000001_0_af2pred_0001_af2pred (protein)
chain: DRQEILQEDAELISKVAGVTSVHVEVENGHVTVTVEADNRRARALLRILREAAKIAGLEVEITIE
B16: il2ra_site2_2erj_normal_mot_HHH_b1_02757_000000121_0001_41_57_H_._HHH_b1_02256_0001_0000700046_0000001_0_af2pred_0001_af2pred (protein)
chain: SSSSSSSVEEEVKELLEQAKHIPDIREALKVLEEADRLALENDNEELLELITRVLRELSSSSSSS
B17: il2ra_site2_2erj_normal_mot_HHH_b2_04744_000000294_0001_42_58_H_._HHH_b1_07967_af2_0001_0000500022_0000001_0 (protein)
chain: SSSSDEEERLEELLKELEELSRKRDFHRFAEVFSEILELVEENNDEEAALIAFRIMREHFGSSSS
B18: il2ra_site1_2b5i_normal_mot_f5ff40796168375b462bec8614a1db4a_0001_1_000000138_0001_53_65_H_._HHH_b2_01775_0001_0000500027_0000001_0_af2pred_dldesign_0_af2pred (protein)
chain: SSSSSSEKRELIQALIDEAKKEEDKRLAKRLLLLALRLARKHNDEELIAEIEALLKELESSSSSS
B19: il2ra_site2_2erj_sap_16_mot_HHH_b2_07792_af2_000000252_0001_18_34_H_._HHH_b1_07975_af2_0001_0000200006_0000001_0_0001 (protein)
chain: SSSSSDTEEEVEELLEQAKRITDLREVYRLAVEALHLAARVQDPELQRLVAEVVEELSRSSSSSS
B20: il2ra_site2_2erj_sap_19_mot_HHH_b2_01275_af2_000000073_0001_23_39_H_._HHH_b1_01063_af2_0001_0000200019_0000001_0_0001 (protein)
chain: SSSSDKLRELYELAVEVLRAVARGDEEEAERLLEEAKELAEELDSPNAREALENNKRLLKSSSSS
B21: il2ra_site2_2erj_sap_14_mot_HHH_b2_01204_af2_000000056_0001_19_34_H_._HHH_b2_03878_0001_0000200011_0000001_0_0001 (protein)
chain: SSSSDWLHELYELASEITRLLAEGDPEEARRLLEELEELAEENDSPNAEEIVERLEKKIESSSSS
B22: il2ra_site1_2b5i_sap_14_mot_HHH_b2_01684_af2_000000128_0001_1_17_H_._HHH_b1_05605_0001_0000200010_0000001_0_0001_af2pred_dldesign_0_af2pred (protein)
chain: SSSSSSSSDRRALLEEANKAFQAGDVEALEALLERAEAAGWEKVARTIRKAIEALLESSSSSSSS
B23: il2ra_site1_2b5i_sap_9_mot_HHH_b2_02740_000000236_0001_1_21_H_._HHH_b1_02398_0001_0000300016_0000001_0_0001 (protein)
chain: SSSSDDELFHEIDELFREASRLFLNGNPEEAEKVLEKAIRLAEEGGDESTAEDLRRFLELLSSSS
B24: il2ra_site2_3nfp_sap_25_mot_HHH_b2_06150_000000217_0001_39_53_H_._HHH_b2_05014_af2_0001_0000300011_0000001_0_0001 (protein)
chain: DEVSEVIWRLREEGDPELAFLLFAVRADVLYKHDPELEEELEKLIELAERDPEKAKELAEELLRR
B25: il2ra_site2_2erj_normal_mot_HHH_b2_01353_af2_000000049_0001_23_39_H_._HHH_b1_04436_af2_0001_0000200013_0000001_0 (protein)
chain: SSSSDEIEELLEKAKELLEKGNPEEAEEVLRRASVAAFENRDHEAFAEIAELLRIVAELEASSSS
B26: il2ra_site1_1z92_sap_28_mot_HHH_b1_00661_af2_000000033_0001_38_50_H_._HHH_b2_00267_af2_0001_0000300009_0000001_0_0001_af2pred_0001_af2pred_1 (protein)
chain: PEELAEQAEELLKNGNPEEAEKVLRELAKELGNEEVFERDLEHAERNLGNPEQALLSLIKALSFV
B27: il2ra_site1_1z92_sap_12_mot_HHH_b2_04974_000000012_0001_1_17_H_._HHH_b1_06150_af2_0001_0000300041_0000001_0_0001_af2pred_dldesign_0_af2pred (protein)
chain: SSSSSSPYQRARDLILEINKARQAGDTEKFDELLAELEKLAKELESNTLLRFIEHARKELSSSSS
B28: il2ra_site2_2erj_normal_mot_HHH_b2_06912_000000039_0001_38_52_H_._HHH_b2_01292_0001_0000100004_0000001_0 (protein)
chain: SSSSSDKEESEKLAEEAHELILRNPERVEEIVEEFRRELEELNDPIAVRYLELVRRDVNSSSSSS
B29: il2ra_site2_3nfp_sap_24_mot_HHH_b1_03818_000000217_0001_1_20_H_._HHH_b1_04518_af2_0001_0000400014_0000001_0_0001 (protein)
chain: SEKDLIEMSLEMIKAHALLHGNEEVQEIVEELERLLEEAKRKNDEELREEVAERAAELIERVLES
B30: il2ra_site2_2erj_normal_mot_HHH_b2_00494_000000216_0001_41_54_H_._HHH_b1_07802_af2_0001_0000300011_0000001_0 (protein)
chain: SSSSNEELRRLYELADEALRLITEGNPEEAEKVLEEARELAERLNSENAREVVEFLEELLESSSS
B31: il2ra_site2_2erj_sap_21_mot_HHH_b2_00938_af2_000000099_0001_43_55_H_._HHH_b1_03152_af2_0001_0000100003_0000001_0_0001 (protein)
chain: SSSSLHEAFEIAVEAAAKISRLHREGNDEEAKRVFEEARERLEELGTENAREHLEHLFKALSSSS
B32: il2ra_site2_3nfp_normal_mot_HHH_b1_00660_af2_000000090_0001_40_57_H_._HHH_b1_02730_0001_0001000022_0000001_0 (protein)
chain: SSSSSDEEVRELLEQLRELIEKNDEEEFERLSREITNLAYELNNFELFALVQELRARFISSSSSS
B33: il2ra_site2_3nfp_normal_mot_HHH_b2_04451_000000238_0001_21_37_H_._HHH_b2_04195_af2_0001_0000200011_0000001_0 (protein)
chain: SSSSSEEEEVRELLEQARELLERGDPYEALELLAEASEIAAKLNNEELARLILELFEKVQKSSSS
B34: il2ra_site2_3nfp_normal_mot_HHH_b2_08209_000000146_0001_1_18_H_._HHH_b1_00160_0001_0000200018_0000001_0 (protein)
chain: SSSSSTEEERERVEELLEEAKEITDPEERKELLAEATQIAYEANDFELFALVADVVFELLSSSSS
B35: il2ra_site2_3nfp_sap_19_mot_HHH_b1_06699_000000048_0001_23_40_H_._ems_3hC_59_0001_0000100006_0000001_0_0001_af2pred_0001_af2pred (protein)
chain: SSSSSDAAEEAEELAEEARHVEDPEERERILRKAAELAYRARDHEVFAEIHLVIEELERSSSSSS
B36: il2ra_site1_3nfp_normal_mot_HHH_b2_08102_af2_000000255_0001_38_50_H_._HHH_b2_05157_0001_0000400017_0000001_0_af2pred_0001_af2pred (protein)
chain: SSSSDHLAREYTEWAKRRIRELLERGDEEAARRLLEKAKRSLEIAGDEEAVEELEKLYEELSSSS
B37: il2ra_site1_2b5i_normal_mot_HHH_b2_01040_af2_000000143_0001_42_56_H_._HHH_b1_04969_af2_0002_0000100009_0000001_0 (protein)
chain: SSSSSDEAEEAAREALELLRELLRVDEEEIKELLEEAHEKLEKLNDEALLKRVERLLRLLSSSSS

target: il2ra, P01589; experiment: yeast display titration
Sequence (P01589 whole entry): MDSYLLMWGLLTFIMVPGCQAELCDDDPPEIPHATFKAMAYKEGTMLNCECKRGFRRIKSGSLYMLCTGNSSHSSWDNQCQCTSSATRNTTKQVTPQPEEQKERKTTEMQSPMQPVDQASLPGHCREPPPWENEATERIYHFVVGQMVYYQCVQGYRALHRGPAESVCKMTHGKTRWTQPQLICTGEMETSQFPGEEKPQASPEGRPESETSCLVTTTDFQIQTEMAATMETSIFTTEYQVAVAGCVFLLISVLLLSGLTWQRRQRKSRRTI

Apparent Kd, inactive:
B1 no binding seen
B2 no binding seen
B3 no binding seen
B4 no binding seen
B5 no binding seen
B6 no binding seen
B7 no binding seen
B8 no binding seen
B9 no binding seen
B10 no binding seen
B11 no binding seen
B12 no binding seen
B13 no binding seen
B14 no binding seen
B15 no binding seen
B16 no binding seen
B17 no binding seen
B18 no binding seen
B19 no binding seen
B20 no binding seen
B21 no binding seen
B22 no binding seen
B23 no binding seen
B24 no binding seen
B25 no binding seen
B26 no binding seen
B27 no binding seen
B28 no binding seen
B29 no binding seen
B30 no binding seen
B31 no binding seen
B32 no binding seen
B33 no binding seen
B34 no binding seen
B35 no binding seen
B36 no binding seen
B37 no binding seen
